Structures are written as SMILES. Where “and” joins values, the source holds several entries; their conditions need not be identical. Equal values may be shown once. Results filed as inconclusive are left out. For part of these data: Entries with a potency or affinity are not part of this list. A structure can be active in one record and inactive in another. Calls of active or inactive are those of the source.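 How the source made its calls, unless noted: active means compounds whose cell count with miR-34 switched on is under 0.7 times the count with it off; inactive means the rest.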

We go through 9 molecules from PubChem BioAssay.

Assay [1] can be described thus: hESC survival regulators, cell-based (AID 493140; call rule not given here;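 further: cells exposed to compounds for four days before counting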). Particulars: human embryonic stem cell survival screen; stronger effect = higher value.
Assay [2] in a line: liver-stage malaria parasite growth inhibition, primary screen, cell-based, HepG2, luciferase luminescence, HepG2 viability (AID 624349; in the data active means parasite load remaining mostly below about 12%, no sharp cut-off; inactive means mostly above about 10%;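 further: 100% = mean of DMSO negative control wells on the same plate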). The note with it: P. berghei liver stage in HepG2, luciferase luminescence, concentration not given here; parasite load remaining: stronger effect = lower value; viability: measured here: HepG2 viability without parasites.
Assay [3] can be described thus: sensitizers of A549 cells to miR-34 induction, primary screen, imaging, A549 dox-inducible miR-34, nuclei and caspase counts (AID 1347080). The note with it: A549 miR-34 inducible, Hoechst nuclei count, 48 h.
The nature of assay [4]: survival rescue of mitochondrial mutant cells in low glucose, primary screen, MELAS cybrids, Rieske KO mouse fibroblasts, CellTiter-Glo (AID 1508586;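 active means mean z-score across replicates of 1.96 or higher in either the MELAS or the Rieske mutant cell line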;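 further: z relative to plate mean and SD of compound and empty wells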). For orientation: Cellular ATP, detected with luciferase, serves as a proxy for viable cell number.
Assay [5] is described as follows: viability rescue of complex I mutant cybrids, primary screen, cell-based, galactose medium, ATP luminescence (AID 1645843;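 active means z-score of at least 1.8 in each of two replicates, scored against plate mean and spread of sample wells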;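 further: positive z means more ATP and so rescue of galactose-driven cybrid death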). The note with it: complex I mutant cybrid cells, 72 h, stronger effect = higher value.
Assay [6] has as its target ATP-dependent translocase ABCB1 (Homo sapiens) (UniProt P08183). Briefly: MDR1 (ABCB1) efflux transporter inhibition, cell-based (AID 377; in the data active means fluorescence slope change above about 50%). The note with it: MDR1-expressing cells, fluorescent substrate accumulation slope; stronger effect = higher value; concentration not given here.
A short description of assay [7]: polyglutamine-triggered caspase-3 activation inhibitors, cell-based (AID 1583). Particulars: polyglutamine-induced caspase-3 activation, cell assay; stronger effect = higher value;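 tested at 10 µM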.
The nature of assay [8]: suppressors of polyQ aggregation in yeast, 75Q-TubU reporter (AID 1593). Particulars: Yeast 75Q polyglutamine aggregation reporter.
Assay [9] is described as follows: rescue of polyQ-huntingtin neuronal dysfunction in worms, whole organism, C. elegans mechanosensory neurons, N-terminal huntingtin (AID 1599). Particulars: touch response, stronger effect = higher value.
A short description of assay [10]: inhibitors of mitochondrial cytochrome c release, biochemical, purified mitochondria (AID 1603).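 Further: mouse liver mitochondria challenged with calcium chloride; signal normalized to the plate average as 100%.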 The note with it: stronger effect = lower value.
Assay [11] is described as follows: inhibitors of polyQ protein aggregation (AID 1604). Particulars: polyglutamine-induced protein aggregation inhibition assay; stronger effect = higher value; tested at 2.5 µM.
Assay [12] in a line: enhancers of glutamate uptake in motor neurons, MN-1 cell line (AID 1612).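 Further: tested at 1 µM final; 0% = mean of DMSO vehicle wells on each plate; positive means more glutamate uptake than control and negative means less.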 The note with it: MN-1 motor neuron cells, stronger effect = higher value.
A short description of assay [13]: reducers of polyQ inclusions in PC12 cells, cell-based, NGF-treated PC12, GFPQ80 (AID 1614).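 Further: lower means fewer inclusions and 0 means no inclusions at all.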 Particulars: PC12 NGF-treated GFP-polyQ80 inclusion reduction.
Assay [14] is described as follows: suppressors of polyglutamine aggregation in yeast, 75Q-TubH (AID 1616). Particulars: S. cerevisiae 75Q-TubH polyglutamine aggregation suppression; stronger effect = higher value.
The subject of assay [15] is Hepatitis C virus NS3 helicase. Briefly: HCV NS3 helicase inhibitors, primary screen, biochemical, fluorescence polarization, LOPAC1280 library (AID 687035; in the data active means inhibition above about 37%). The note with it: Purified HCV NS3 helicase, Cy5-dT15 ssDNA binding fluorescence polarization; stronger effect = higher value; concentration not given here.
Assay [16] in a line: Cy5 fluorescence quenching or enhancement artefacts, artefact control for HCV NS3 helicase inhibitor project, biochemical, LOPAC1280 (AID 687037; call rule not given here). The note with it: Cy5-DNA-NS3h complex fluorescence interference counterscreen. For orientation: Counterscreens check selectivity or assay interference.
In assay [17] the target is Mitogen-activated protein kinase 7 (Homo sapiens) (UniProt Q13164). Description: ERK5 transactivation activators in reporter cells, primary screen, cell-based, HTS (AID 1508626;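 active means luciferase signal above three times the same-plate solvent-only control wells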;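 further: luciferase driven by Gal4-ERK5 fusion binding five Gal4 sites before minimal TATA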). The note with it: HeLa Gal4-ERK5 transactivation, 18 h, at 5 µM, stronger effect = higher value.
Sequence of Mitogen-activated protein kinase 7 (Homo sapiens) (Q13164 whole entry, looked up, the tested form may be a part): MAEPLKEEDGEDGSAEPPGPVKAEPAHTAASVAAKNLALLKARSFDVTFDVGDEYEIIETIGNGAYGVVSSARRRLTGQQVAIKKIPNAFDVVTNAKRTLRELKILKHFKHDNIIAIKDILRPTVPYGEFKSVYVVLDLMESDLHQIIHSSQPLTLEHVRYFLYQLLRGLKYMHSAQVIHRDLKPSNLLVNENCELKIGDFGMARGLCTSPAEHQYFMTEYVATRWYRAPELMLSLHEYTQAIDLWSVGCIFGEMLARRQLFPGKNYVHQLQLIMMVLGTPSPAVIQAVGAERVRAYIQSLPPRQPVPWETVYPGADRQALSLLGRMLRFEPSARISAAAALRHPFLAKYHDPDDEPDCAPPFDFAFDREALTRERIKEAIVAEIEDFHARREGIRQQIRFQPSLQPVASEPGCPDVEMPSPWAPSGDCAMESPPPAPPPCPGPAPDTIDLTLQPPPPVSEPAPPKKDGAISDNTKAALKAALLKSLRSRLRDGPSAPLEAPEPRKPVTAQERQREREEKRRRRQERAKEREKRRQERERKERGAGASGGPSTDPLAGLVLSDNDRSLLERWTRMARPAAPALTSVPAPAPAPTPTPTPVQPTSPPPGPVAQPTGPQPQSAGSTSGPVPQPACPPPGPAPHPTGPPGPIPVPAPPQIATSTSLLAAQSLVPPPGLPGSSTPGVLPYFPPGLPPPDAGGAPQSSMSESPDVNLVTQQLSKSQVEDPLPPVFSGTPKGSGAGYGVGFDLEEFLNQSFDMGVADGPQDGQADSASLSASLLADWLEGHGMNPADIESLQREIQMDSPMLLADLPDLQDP
Assay [18] deals with NAD(+) hydrolase SARM1 (Homo sapiens) (UniProt Q6SZW1). Description: SARM1 TIR NADase inhibitors, cell lysate, NAD-Glo luminescence (AID 1508614;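 active means compound whose remaining NAD level is above about 45 nM, limit read from the data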). Particulars: SAM-TIR HEK293T lysate NADase, at 1 µM, stronger effect = higher value.
Sequence of NAD(+) hydrolase SARM1 (Homo sapiens) (Q6SZW1 whole entry, looked up): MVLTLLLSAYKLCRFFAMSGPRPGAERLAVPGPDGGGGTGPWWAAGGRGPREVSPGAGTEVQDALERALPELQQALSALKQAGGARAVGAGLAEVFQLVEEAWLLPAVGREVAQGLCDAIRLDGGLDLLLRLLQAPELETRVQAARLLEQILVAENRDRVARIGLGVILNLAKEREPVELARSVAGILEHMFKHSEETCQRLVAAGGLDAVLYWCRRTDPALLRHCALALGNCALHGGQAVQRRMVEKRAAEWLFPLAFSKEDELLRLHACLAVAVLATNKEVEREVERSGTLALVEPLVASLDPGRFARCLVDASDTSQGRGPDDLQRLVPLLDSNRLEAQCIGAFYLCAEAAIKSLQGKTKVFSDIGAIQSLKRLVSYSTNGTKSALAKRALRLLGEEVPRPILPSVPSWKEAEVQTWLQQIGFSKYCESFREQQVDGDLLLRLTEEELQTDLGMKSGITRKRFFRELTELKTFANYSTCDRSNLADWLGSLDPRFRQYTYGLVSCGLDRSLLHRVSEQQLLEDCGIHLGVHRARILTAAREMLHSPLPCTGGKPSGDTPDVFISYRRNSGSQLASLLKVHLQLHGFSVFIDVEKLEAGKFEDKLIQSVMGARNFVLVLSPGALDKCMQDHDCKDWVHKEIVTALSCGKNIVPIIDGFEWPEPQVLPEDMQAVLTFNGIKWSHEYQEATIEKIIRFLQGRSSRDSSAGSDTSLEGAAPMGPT
Setting [19] is: measured here: relative caspase fold change +Dox/-Dox.
[20] abbreviates: measured here: total cells with miR-34 induction, stronger effect = lower value.
The mark [21] stands for this setting: measured here: total cells without miR-34 induction.
The mark [22] stands for this setting: MELAS cybrid survival, CellTiter-Glo 48 h, stronger effect = higher value.
Where [23] appears, read: Rieske KO mouse fibroblast survival, CellTiter-Glo 72 h.
Where [24] appears, read: stronger effect = lower value, cell number ratio, induced over uninduced.

Sequence of ATP-dependent translocase ABCB1 (Homo sapiens) (P08183 whole entry, looked up): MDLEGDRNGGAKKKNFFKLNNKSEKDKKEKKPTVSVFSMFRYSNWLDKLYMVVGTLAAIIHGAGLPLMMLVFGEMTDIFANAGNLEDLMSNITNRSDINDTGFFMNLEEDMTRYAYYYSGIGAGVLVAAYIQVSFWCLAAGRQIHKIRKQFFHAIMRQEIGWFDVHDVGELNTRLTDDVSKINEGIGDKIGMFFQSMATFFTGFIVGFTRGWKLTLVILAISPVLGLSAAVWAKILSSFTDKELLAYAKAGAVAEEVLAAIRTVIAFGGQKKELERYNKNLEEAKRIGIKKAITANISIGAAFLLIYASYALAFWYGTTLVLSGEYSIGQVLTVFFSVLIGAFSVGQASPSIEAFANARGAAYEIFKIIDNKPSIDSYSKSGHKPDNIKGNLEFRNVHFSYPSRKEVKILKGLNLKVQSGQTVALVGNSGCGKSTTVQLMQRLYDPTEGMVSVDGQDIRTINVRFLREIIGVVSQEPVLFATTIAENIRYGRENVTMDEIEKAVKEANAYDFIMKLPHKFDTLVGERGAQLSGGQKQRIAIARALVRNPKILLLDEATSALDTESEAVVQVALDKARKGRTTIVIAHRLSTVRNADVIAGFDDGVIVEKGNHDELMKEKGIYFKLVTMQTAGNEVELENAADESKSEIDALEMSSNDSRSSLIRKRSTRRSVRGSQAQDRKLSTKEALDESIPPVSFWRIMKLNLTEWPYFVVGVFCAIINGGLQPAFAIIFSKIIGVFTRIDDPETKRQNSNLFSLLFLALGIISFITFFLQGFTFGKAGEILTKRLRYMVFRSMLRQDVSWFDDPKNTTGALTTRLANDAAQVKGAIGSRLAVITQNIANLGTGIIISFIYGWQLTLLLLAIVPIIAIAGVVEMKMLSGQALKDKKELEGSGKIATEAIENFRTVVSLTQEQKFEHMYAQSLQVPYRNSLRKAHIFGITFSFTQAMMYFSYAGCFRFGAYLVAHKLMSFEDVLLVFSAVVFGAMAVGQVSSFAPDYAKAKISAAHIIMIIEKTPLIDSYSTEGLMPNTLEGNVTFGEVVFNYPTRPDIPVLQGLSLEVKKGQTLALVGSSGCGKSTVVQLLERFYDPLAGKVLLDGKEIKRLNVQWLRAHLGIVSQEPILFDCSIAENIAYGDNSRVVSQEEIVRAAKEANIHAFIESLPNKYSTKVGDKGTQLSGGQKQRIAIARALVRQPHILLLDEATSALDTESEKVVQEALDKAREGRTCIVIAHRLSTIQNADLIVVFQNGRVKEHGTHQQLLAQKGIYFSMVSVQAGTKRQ

With `CCCCCC[C@H]1C(=O)O[C@H](C)C(NC(=O)c2cccc(NC=O)c2O)C(=O)O[C@@H](C)[C@@H]1OC(=O)CC(C)C` (stereo not given in full), the survival in assay [1] is 38.8 (inactive). In addition, the parasite load remaining in assay [2] is 0.52% (inactive) and 0.28% (active). Also, the viability in [2] was 30.3% and 71%. Also, the figures for the fold change in assay [3] (stronger effect = lower value) and in assay [3] (setting [19]) were 1.21 (inactive) and 0.771, respectively. Further, the cell count in [3] (setting [20]) was found to be 3300; in assay [3] (setting [21]) it was 2720. Further, the results for the z-score in assay [4] (setting [22]) and in [4] (setting [23]) were 0.402 (inactive) and 0.0989, respectively.

In the case of `CCC1C(=O)OCC1Cc1cncn1C` (stereo not given), in assay [2], the parasite load remaining was 38.7% (inactive). For the same molecule, in [2], the viability was found to be 114%. The fold change in assay [3] (setting [24]) was 0.926 (inactive) and 0.807 (inactive) and 0.899 (inactive); in assay [3] (setting [19]), 1.4 and 2.3 and 1.43. The cell count is 9120 and 8440 and 10400 in [3] (setting [20]); 9850 and 10500 and 11500 in [3] (setting [21]). Also, the z-score is -0.194 (inactive) and -0.728 (inactive) in [4] (setting [22]); -0.153 and 0.0525 in assay [4] (setting [23]); 1.16 (inactive) and 0.695 (inactive) in assay [5].

As to `CN1C[C@H](CO)C=C2c3cccc4[nH]cc(c34)C[C@H]21`, the fluorescence slope change in assay [6] was 116% (active). Moreover, in assay [7], the inhibition amounted to 16.6%. In assay [8], the score came to 1.69. The molecule also showed a rescue above control in assay [9] of 7.23. Moreover, in assay [10], the cytochrome c release ratio is 1.6. Also, the inhibition of aggregation in assay [11] was 44.9%. In assay [12], the glutamate uptake change is -16.1%. Further, the inclusion score in assay [13] turned out to be 2. In assay [14], this molecule had an aggregation suppression score of 1.67. Besides, the survival in assay [1] was 7.67 (inactive). The parasite load remaining in assay [2] was 67.2% (inactive) and 71.4% (inactive). Moreover, the viability in [2] was 100% and 77.2%. Further, the fold change was 0.809 (inactive) in [3] (stronger effect = lower value) and 1.6 in assay [3] (setting [19]). In addition, the cell count worked out at 8450 in [3] (setting [20]) and 10400 in [3] (setting [21]).

`C[N+]1(C)C2CC[C@H]1CC(OC(=O)C(CO)c1ccccc1)C2` (stereo not given in full): in assay [2], the parasite load remaining is 93.5% (inactive). For the same molecule, the viability in assay [2] was 105%. Also, the figures for the fold change in assay [3] (setting [24]) and in assay [3] (setting [19]) were 0.955 (inactive) and 1.32, respectively. For the same molecule, the cell count in [3] (setting [20]) is 8910; in assay [3] (setting [21]) it was 9340. For the same molecule, the z-score was 0.0273 (inactive) in [4] (setting [22]) and -0.854 in [4] (setting [23]).

As for `CCCCCN(C)CCC(O)(P(=O)(O)O)P(=O)(O)O`, the inhibition in assay [15] is -2% (inactive). Moreover, the fluorescence ratio (interference) in [16] was 1 (inactive). For the same molecule, the fold change in [3] (setting [24]) was 0.977 (inactive) and 0.868 (inactive); in assay [3] (setting [19]) it was 0.937 and 1.66. Also, the cell count in assay [3] (setting [20]) is 10500 and 8850; in assay [3] (setting [21]) it was 10800 and 10200. The z-score in assay [4] (setting [22]) was -0.786 (inactive) and -0.235 (inactive); in [4] (setting [23]) it was 0.068 and -1.03; in assay [5], 0.42 (inactive) and 0.08 (inactive).

`C[C@]12CC[C@H]3[C@@H](CC[C@]4(O)C[C@@H](O)CC[C@]34C=O)[C@@]1(O)CC[C@@H]2C1=CC(=O)OC1`: in assay [6], the fluorescence slope change was 11.2% (inactive). The survival in [1] was 1.42 (inactive). The parasite load remaining in [2] is 0.385% (inactive). Moreover, in assay [2], the viability is 54%. The fold change was 1.08 (inactive) in assay [3] (stronger effect = lower value) and 0.794 in [3] (setting [19]). Also, the cell count in [3] (setting [20]) is 773; in assay [3] (setting [21]), 713. Also, in [17], the luciferase signal is 16 AU (inactive).

For the molecule `CCC(C)(C)O`, the fold change is 0.953 (inactive) in assay [3] (stronger effect = lower value) and 0.901 in assay [3] (setting [19]). The cell count in assay [3] (setting [20]) turned out to be 9020; in assay [3] (setting [21]), 9470. Also, the remaining NAD in [18] is 10 nM (inactive).

For `C#CC(C)(O)CC` (stereo not given), the fold change in [3] (stronger effect = lower value) was 0.85 (inactive); in [3] (setting [19]) it was 1.03. Besides, the cell count in assay [3] (setting [20]) was 8040; in [3] (setting [21]), 9450. In addition, the remaining NAD in [18] is 10 nM (inactive).

On to `CC(C)(O)C1C2OC(=O)C1[C@]1(O)CC3O[C@]34C(=O)OC2[C@]14C` (stereo not given in full) (tested in a mixture with another compound), for which the values for the fold change in assay [3] (stronger effect = lower value) and in [3] (setting [19]) were 0.954 (inactive) and 1.55, respectively. Further, the cell count in assay [3] (setting [20]) is 9380; in assay [3] (setting [21]), 9830. In [5], the z-score was 0.86 (inactive).

By viability is commonly meant a read-out of living cells in per cent, often relative to untreated cells. For orientation: inhibition means the change of the read-out against control, counted positive when it falls.
